# The supplement of paper PMC3334620
# In all, about 33,000 sequences were measured (“E-score (-0.5 to 0.5)”: median about -0.012, highest 2% from about 0.27 on). This excerpt belongs to a sample that is enriched for the highest values.
# Biological target: T1, Vhr1 (UniProt P40522)
# T1 sequence: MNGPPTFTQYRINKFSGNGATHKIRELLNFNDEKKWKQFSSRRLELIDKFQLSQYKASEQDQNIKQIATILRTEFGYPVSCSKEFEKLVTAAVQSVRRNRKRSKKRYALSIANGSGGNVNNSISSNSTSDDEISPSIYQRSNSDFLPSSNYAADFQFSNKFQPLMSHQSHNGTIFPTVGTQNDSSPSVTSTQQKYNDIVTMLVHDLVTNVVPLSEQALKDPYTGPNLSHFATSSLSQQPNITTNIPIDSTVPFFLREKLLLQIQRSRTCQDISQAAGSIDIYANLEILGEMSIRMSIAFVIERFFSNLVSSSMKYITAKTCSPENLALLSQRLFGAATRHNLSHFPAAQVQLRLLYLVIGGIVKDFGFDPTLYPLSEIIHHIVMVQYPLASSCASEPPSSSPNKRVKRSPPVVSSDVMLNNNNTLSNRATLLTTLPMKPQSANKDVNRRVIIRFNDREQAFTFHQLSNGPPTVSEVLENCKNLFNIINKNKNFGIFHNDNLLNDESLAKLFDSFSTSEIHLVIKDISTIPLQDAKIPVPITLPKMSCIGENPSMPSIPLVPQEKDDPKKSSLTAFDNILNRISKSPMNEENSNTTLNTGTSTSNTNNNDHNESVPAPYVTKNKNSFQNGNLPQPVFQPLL
# Experiment: PBM E-score (8-mer binding enrichment) (E-score (-0.5 to 0.5)); higher = stronger / more preferred TF binding
# Conditions: protein concentration: 200 nM; construct: GST-full length
# Procedure: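 Universal 'all 10-mer' protein binding microarrays (Agilent AMADID 015681) probed with GST-tagged S. cerevisiae TFs (full-length or DBD) made by in vitro transcription/translation (PURExpress), about 100-200 nM. Bound TF was detected with fluorescent anti-GST. Each ungapped 8-mer (which stands for itself and its reverse complement) is scored by the PBM enrichment score (E-score), a modified Wilcoxon-Mann-Whitney statistic from -0.5 to +0.5, computed with the Universal PBM Analysis Suite. Scale: above 0.35 generally sequence-specific binding.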
row,Sequence,PBM E-score
1,ACACACCC,0.198
2,TAATCAGA,0.146
3,GCATTCCA,-0.177
4,TAGTCTGA,0.218
5,CATTAGTC,0.257
6,GCATCATA,0.136
7,CATCTGGA,0.0944
8,GGCCAAAC,-0.155
9,GCCCCTCC,0.331
10,CTACTATA,0.168
11,TAGTCAAA,0.117
12,AATAAAGC,-0.176
13,AATGCTCA,0.021
14,CAGATAAG,-0.0755
15,CGTCGACG,0.161
16,ATTCATTG,0.0738
17,CGTTTTTC,-0.141
18,AGCGACTG,0.194
19,TGGTTCAA,0.289
20,CTACTCAA,0.113
21,AACGTCAA,-0.269
22,GCTGACTA,0.324
23,ACTGATCC,0.0497
24,GATACACC,0.197
25,GGTCGACA,-0.0223

row,Sequence,PBM E-score
1,GCTGACCC,0.0256
2,AGGGTCGA,0.158
3,ATGACTAC,0.462
4,AAATAGTG,-0.149
5,AAGTGTGA,0.0182
6,AGTCACCC,0.446
7,GACTATCA,0.0818
8,GGGACACC,-0.0207
9,ACTCGCGG,0.209
10,AAGTTCGG,-0.155
11,CCTCATTC,-0.0181
12,GCTGACAA,-0.0645
13,CCAGGTTA,-0.0596
14,CGTGGGAG,0.0618
15,ACTCATCC,0.412
16,AATATATA,0.157
17,GCCATGAA,0.0605
18,AATGAGAC,-0.113
19,GATGATCA,0.285
20,CAACTTGG,0.0538
21,CCTGACAC,0.188
22,CGCTGCCA,-0.0656
23,CACCCGCC,0.329
24,GAGAGTCC,-0.0872
25,CATACTCA,0.285

row,Sequence,PBM E-score
1,CTTACTCC,0.0868
2,CTGGAGTA,-0.0097
3,GAGGAATC,0.0804
4,ACATGAGG,-0.0901
5,GTTGATTA,0.239
6,CACGGTGG,0.273
7,ACAATCGT,0.0768
8,AGTTGGAT,0.127
9,ATTCATCG,0.121
10,AGGACTTA,-0.0181
11,CTTATACC,-0.0429
12,AGCAACTG,0.00583
13,ACTCTCAC,0.115
14,GAGACTGA,0.0631
15,CGGAGCGA,0.0369
16,CATGAGCA,0.125
17,CCGCCCCC,-0.17
18,CGGATCTA,-0.0646
19,ACAGTGGA,-0.0091
20,AATCCTAC,-0.159
21,GATTCGCA,0.276
22,GCAAAATA,0.00706
23,GAAGATAA,-0.0175
24,CATCACCA,0.167
25,GTGGTAAC,-0.0602

row,Sequence,PBM E-score
1,CCGACTGC,0.126
2,CCTCCCAA,-0.246
3,CTCACCCA,0.342
4,CTGAATCA,0.402
5,AACTCACA,0.202
6,GATATATC,0.0354
7,GGTCAACC,0.0175
8,CACCAGAC,0.309
9,AAGTGCGT,-0.0339
10,GAACGATA,-0.0543
11,ACTTTTAT,-0.304
12,GCAAGTAC,-0.109
13,ATGTCAGC,0.072
14,ACATGTGC,0.117
15,CAGAGTCC,0.0441
16,GAGGTTGC,-0.0739
17,CCGGAGGC,-0.141
18,CTGGTTCC,0.0593
19,AAGTCATA,0.316
20,AATCACGC,0.354
21,GCCACACC,0.134
22,AGTCATAC,0.407
23,GACGACTA,0.162
24,CGCGACTA,0.391
25,AAGTCACG,0.336

row,Sequence,PBM E-score
1,AGTACACA,0.284
2,AGGAATCA,0.28
3,CGAGTCAG,0.429
4,CCTAGTAC,0.0265
5,AATCAAAT,-0.0562
6,ACGCCTTG,-0.0936
7,AGGGTGGC,0.173
8,ATGTCTAG,0.12
9,CGGAGTAA,0.0314
10,CCATTGGG,-0.18
11,CTCTCATC,-0.131
12,AGAGTCGC,0.338
13,GCACCCCA,0.151
14,ATAGTCCC,0.0218
15,CCTCGGCG,0.283
16,ATACTGTG,0.0981
17,TCGACTAA,0.207
18,ACTACTAT,0.325
19,ACTCATAG,0.264
20,ACGTTGAC,0.0527
21,ATGGTATC,0.287
22,CTTACCCA,0.104
23,AGTAAATC,0.0723
24,ACCCACCC,0.397
25,ACTTTGAG,0.0115

row,Sequence,PBM E-score
1,ATGCCTGA,0.0818
2,CAACATGC,0.15
3,AAGACTAC,0.122
4,GCGCGCAA,0.3
5,AAACACAT,0.252
6,CAAAAGGA,-0.2
7,ATTTTAGC,-0.141
8,CTGGTATC,0.0298
9,AATGGGTA,0.0928
10,ATACTGTC,0.137
11,GATCACGC,0.193
12,AGCAGTCA,0.256
13,GATTTTGA,0.0345
14,AACGGTCC,-0.263
15,ACTCCCTA,0.063
16,CCTGACGC,-0.197
17,CGCCTATA,-0.135
18,GAAGAGTC,0.194
19,ACCGCCCT,-0.0373
20,ACCTATAG,-0.144
21,ACACGACC,0.109
22,AACTCGTA,0.0622
23,ACAGTATA,0.11
24,ATAGGCCA,-0.159
25,ATCACAAC,0.00509

row,Sequence,PBM E-score
1,ATGGAGTC,0.433
2,GGCAGTAA,0.125
3,CTCACTCA,0.0981
4,GGTCATTA,-0.0362
5,ACGAATCT,-0.0246
6,CGGACTTA,-0.189
7,GCGAACAC,-0.0481
8,AACTGCTG,-0.0272
9,CGAGTCAC,0.467
10,CCTTTGCC,-0.17
11,CTTTCACC,-0.204
12,ATGGCTTC,0.00791
13,GAGTGCCC,-0.0963
14,CCAGCATA,0.0195
15,CATGAATC,0.31
16,TAATGGCA,-0.00432
17,ACTAGGCT,0.154
18,AATCTCTC,-0.0867
19,CCTAAGCA,-0.108
20,AGTGACAA,0.0325
21,CATTAGGA,-0.0276
22,CTAGCGAC,-0.00899
